The values that follow come from PubChem BioAssay.

For assay [1], the system named is Human papillomavirus type 1a protein E7 (residues 44-93). As to the kind of experiment: small molecules binding HPV E7 44-93 – biochemical, small-molecule microarray, residues 44-93, 635 nm fluorescence, primary screen (AID 1108).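 Note: E7 fragment applied at 1 µg/mL in TBST for 1 h at 4 C; score combines spot fluorescence with its signal to noise ratio.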 The settings on record: fluorescence 635 nm, higher = more signal.
The nature of assay [2]: hepatitis C replication reporter changes, two-sided – Huh7 cells, luciferase reporter, HCV replication inhibitor project, primary screen (AID 1109).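 Note: huh7 hepatoma cells harbouring a luciferase neomycin HCV replicon reporter; luciferase luminescence as measure of HCV replicon replication; test concentration not given here.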 The settings on record: Huh7 HCV replicon luciferase reporter, 48 h; higher = more signal.
In assay [3] the target is Left-right determination factor 2 (Homo sapiens) (UniProt O00292). The assay is described as follows: small molecules binding LEFTY2 protein – biochemical, small-molecule microarray, 635 nm fluorescence scan, primary screen (AID 1110). Particulars: higher = more signal.
For assay [4], the target named is Calmodulin-1 (Homo sapiens) (UniProt P0DP23). The assay is described as follows: small molecules binding calmodulin-1 with EGTA – biochemical, small-molecule microarray, Cy5-labelled CALM1, profiling panel (AID 1111).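 Note: labelled calmodulin applied in Tris saline Tween buffer holding calcium plus EGTA and DTT.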 Particulars: Cy5-CALM1 binding fluorescence, higher = more signal.
Assay [5] shares this target. The assay is described as follows: small molecules binding Ca-loaded calmodulin-1 – biochemical, small-molecule microarray, Cy5-labelled CALM1, plus calcium, artefact control for SMM control-protein annotation, profiling panel (AID 1112).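 Note: score merges spot fluorescence with signal to noise from triplicate slides.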 Particulars: Cy5-CALM1 binding fluorescence, higher = more signal.
Assay [6] in a line: probe aWnt5a binding to arrayed compounds – biochemical, biotinylated probe, 635/667 nm fluorescence, primary screen (AID 1113).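 Note: score merges 667 nm fluorescence intensity with signal-to-noise per printed feature.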 The settings on record: small-molecule microarray, higher = more signal.
Assay [7] in a line: probe aShh binding to arrayed compounds – biochemical, biotinylated probe, 635/667 nm fluorescence, primary screen (AID 1114).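 Note: probe is biotin-labelled aShh protein from a stem cell growth factor screen; measures binding of labelled protein to compounds printed on the slide; score merges feature fluorescence at 667 nm with signal-to-noise.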 The settings on record: small-molecule microarray, higher = more signal.
The nature of assay [8]: probe aNog binding to arrayed compounds – biochemical, biotinylated probe, 635/667 nm fluorescence, primary screen (AID 1115).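 Note: probe is biotinylated aNog protein used at 0.15 µg/mL for 1 h at 4 C; z-score combines 667 nm fluorescence of each spot with its signal to noise.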 Particulars: small-molecule microarray, higher = more signal.
The target of assay [9] is Torsin-1A-interacting protein 1 (Homo sapiens) (UniProt Q5JTV8). The assay is described as follows: compound microarray binding of lysate hLAP1 – cell lysate, small-molecule microarray, COS7 lysate, 635/667 nm fluorescence, primary screen (AID 1116). Particulars: 635 nm fluorescence, higher = more signal.
Assay [10] concerns the target Alpha-bungarotoxin (Bungarus multicinctus) (UniProt P60615). The assay is described as follows: compounds binding labelled alpha-BTX control protein – biochemical, small-molecule microarray, Alexa647 label, 635/667 nm fluorescence, artefact control for SMM control protein annotation, profiling panel (AID 1117). The settings on record: alpha-BTX-A647 binding fluorescence, higher = more signal.

Another assay deals with Albumin (Bos taurus) (UniProt P02769). As to the kind of experiment: compounds binding labelled BSA control protein – biochemical, small-molecule microarray, Alexa647 label, 635/667 nm fluorescence, artefact control for SMM control protein annotation, profiling panel (AID 1118).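 Note: score merges 667 nm emission intensity and signal-to-noise per printed compound spot.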 The settings on record: BSA-A647 binding, fluorescence 635 nm, higher = more signal.
A short description of assay [11]: probe aXIP binding to arrayed compounds – biochemical, NeuroSMM set, 635/667 nm fluorescence, primary screen (AID 1119).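 Note: probe is the protein aXip251-270 applied at 1 µg/mL to compound-printed slides; binding of probe to printed compounds measured as 667 nm fluorescence plus signal to noise.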 Particulars: small-molecule microarray, higher = more signal, called active from +8 up or from −8 down.
Assay [12] in a line: probe aNOTCH3 binding on compound microarray – biochemical, small-molecule microarray, 635/667 nm fluorescence, primary screen (AID 1120).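 Note: probe is a biotin-tagged antibody raised against NOTCH3 rather than NOTCH3 protein; score merges spot fluorescence near 667 nm with spot signal to noise.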 The settings on record: higher = more signal.
A short description of assay [13]: probe aNOTCH2 binding on compound microarray – biochemical, small-molecule microarray, 635/667 nm fluorescence, primary screen (AID 1121).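 Note: score merges feature fluorescence read at 667 nm with its signal to noise.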 Particulars: higher = more signal.
For assay [14], the target named is Carbonic anhydrase 2 (Homo sapiens) (UniProt P00918). As to the kind of experiment: compounds binding carbonic anhydrase 2 – biochemical, small-molecule microarray, Alexa647-labelled CAII, profiling panel (AID 1122). The settings on record: CAII-A647 binding fluorescence, higher = more signal.
Assay [15] can be described thus: COS7 lysate on small-molecule microarray, probe aHis, 635 nm (AID 1123).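 Note: z-score combines 667nm fluorescence intensity with signal-to-noise per printed compound spot.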 The settings on record: COS7 cell lysate, fluorescence, higher = more signal.
Assay [16] can be described thus: probe aLAP1 signal on lysate-treated microarray – cell lysate, small-molecule microarray, COS7 lysate, primary screen (AID 1124).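 Note: lysate comes from COS7 cells expressing LAP1 and is applied at 0.3 µg/mL; score merges spot fluorescence near 667 nm with signal-to-noise over triplicate slides.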 The settings on record: probe aLAP1, fluorescence, higher = more signal.
A further assay concerns Sam68 (KHDRBS1). The assay is described as follows: compounds binding KHDRBS1 protein – biochemical, small-molecule microarray, 635 nm fluorescence, primary screen (AID 1125).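 Note: score merges 667 nm channel intensity with signal to noise over triplicate slides.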 The settings on record: higher = more signal.
Assay [17] has as its system Chordin-like protein 2 (CHRDL2). As to the kind of experiment: compounds binding chordin-like 2 – biochemical, small-molecule microarray, 635 nm fluorescence, primary screen (AID 1126).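 Note: printed compound slides probed with Chrdl2 protein at 4 µg/mL for 1 h at 4 C; score merges 667 nm emission intensity with signal to noise over three replicate slides.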 Particulars: fluorescence 635 nm, higher = more signal.
Assay [18] deals with Concanavalin-A (Canavalia ensiformis) (UniProt P02866). As to the kind of experiment: compounds binding concanavalin A lectin – biochemical, small-molecule microarray, Alexa647 label, 635 nm, artefact control for SMM control protein annotation, primary screen (AID 1127).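 Note: z combines 667 nm emission intensity with signal-to-noise across three replicate slides.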 The settings on record: ConA-A647 binding fluorescence, higher = more signal.

Activity calls are given as the source filed them.

Sequence of Concanavalin-A (Canavalia ensiformis) (P02866 whole entry, looked up): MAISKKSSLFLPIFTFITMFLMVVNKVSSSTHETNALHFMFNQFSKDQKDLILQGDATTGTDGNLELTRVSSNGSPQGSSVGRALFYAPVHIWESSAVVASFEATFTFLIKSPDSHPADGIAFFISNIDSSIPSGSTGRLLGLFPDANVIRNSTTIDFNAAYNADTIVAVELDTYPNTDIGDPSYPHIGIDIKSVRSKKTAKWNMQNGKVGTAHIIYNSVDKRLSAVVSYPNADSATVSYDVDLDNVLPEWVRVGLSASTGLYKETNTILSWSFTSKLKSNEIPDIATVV
Sequence of Alpha-bungarotoxin (Bungarus multicinctus) (P60615 whole entry, looked up): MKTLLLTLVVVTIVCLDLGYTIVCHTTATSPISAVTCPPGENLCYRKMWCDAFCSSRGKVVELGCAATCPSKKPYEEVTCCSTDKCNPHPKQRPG
Sequence of Torsin-1A-interacting protein 1 (Homo sapiens) (Q5JTV8 whole entry, looked up): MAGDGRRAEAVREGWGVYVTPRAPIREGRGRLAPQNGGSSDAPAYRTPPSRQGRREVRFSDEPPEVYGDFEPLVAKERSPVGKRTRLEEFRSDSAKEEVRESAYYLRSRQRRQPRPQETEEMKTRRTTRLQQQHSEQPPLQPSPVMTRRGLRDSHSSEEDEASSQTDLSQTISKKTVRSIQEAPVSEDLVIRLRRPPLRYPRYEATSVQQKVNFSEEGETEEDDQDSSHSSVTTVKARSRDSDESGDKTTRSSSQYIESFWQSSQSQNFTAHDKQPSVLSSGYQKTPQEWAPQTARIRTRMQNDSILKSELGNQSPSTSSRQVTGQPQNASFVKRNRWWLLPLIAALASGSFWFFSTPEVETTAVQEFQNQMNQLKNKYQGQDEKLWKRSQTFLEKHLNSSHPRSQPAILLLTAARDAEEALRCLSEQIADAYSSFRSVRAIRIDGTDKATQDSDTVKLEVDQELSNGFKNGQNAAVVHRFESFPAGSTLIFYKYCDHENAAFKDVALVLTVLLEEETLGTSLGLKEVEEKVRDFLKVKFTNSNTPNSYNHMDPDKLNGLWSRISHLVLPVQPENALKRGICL
Sequence of Left-right determination factor 2 (Homo sapiens) (O00292 whole entry, looked up): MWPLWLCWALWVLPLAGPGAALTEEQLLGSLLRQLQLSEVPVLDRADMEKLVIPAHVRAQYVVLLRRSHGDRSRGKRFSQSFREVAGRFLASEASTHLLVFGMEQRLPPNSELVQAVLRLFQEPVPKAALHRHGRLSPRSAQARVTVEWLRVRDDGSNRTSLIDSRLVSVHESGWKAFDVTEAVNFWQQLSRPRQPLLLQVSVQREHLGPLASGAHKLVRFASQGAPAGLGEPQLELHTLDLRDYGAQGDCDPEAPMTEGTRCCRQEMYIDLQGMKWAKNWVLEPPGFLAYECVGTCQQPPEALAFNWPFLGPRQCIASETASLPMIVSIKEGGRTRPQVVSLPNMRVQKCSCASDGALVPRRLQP
Sequence of Albumin (Bos taurus) (P02769 whole entry, looked up): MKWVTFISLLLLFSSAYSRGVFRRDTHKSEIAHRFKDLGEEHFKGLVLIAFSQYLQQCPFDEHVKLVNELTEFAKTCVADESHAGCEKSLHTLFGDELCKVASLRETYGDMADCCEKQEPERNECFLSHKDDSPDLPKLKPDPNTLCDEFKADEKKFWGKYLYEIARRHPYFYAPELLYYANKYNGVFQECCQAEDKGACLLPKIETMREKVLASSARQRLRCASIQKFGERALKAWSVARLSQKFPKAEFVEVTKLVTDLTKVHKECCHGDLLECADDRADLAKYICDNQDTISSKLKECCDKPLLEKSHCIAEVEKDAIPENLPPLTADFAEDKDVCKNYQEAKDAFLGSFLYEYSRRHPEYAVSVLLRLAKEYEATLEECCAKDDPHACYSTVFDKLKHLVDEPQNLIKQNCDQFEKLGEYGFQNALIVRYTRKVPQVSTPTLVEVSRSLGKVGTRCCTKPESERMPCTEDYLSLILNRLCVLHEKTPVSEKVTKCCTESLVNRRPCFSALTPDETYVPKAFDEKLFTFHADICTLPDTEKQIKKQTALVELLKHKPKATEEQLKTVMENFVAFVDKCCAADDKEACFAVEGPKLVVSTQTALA

For `COC(=O)c1c(CC[C@@H](CO)NC(=O)N[C@@H](Cc2ccccc2)Cn2cc(-c3cncn3C)nn2)oc(C(C)=O)c1C(=O)OC`, the composite z-score in assay [1] is 1.47; in assay [3] it was -0.338; in [4] it was 0.162; in assay [5], -0.329; in assay [6] it was -0.124; in [7], -0.0866. The composite z-score in assay [8] was -0.394; in assay [9], 1.62; in assay [10], 0.581; with Albumin (Bos taurus) it was 0.979; in assay [12] it was 0.212; in assay [13], -0.144. Besides, the composite z-score in assay [14] was 0.648; in assay [15], 1.95; in assay [16], 0.512; with Sam68 (KHDRBS1), 1.21; in assay [17], -0.722; in assay [18], 1.07. This compound also came in with a z-score in [2] of -0.594. In addition, the composite Z-score in [11] is 0.047 (inactive).

Consider `COc1cc2c(cc1O)C(c1ccc(CN3CCCC3)cc1)N(Cc1cccc(OC(F)(F)F)c1)CC2` (stereo not given), for which the composite z-score in [1] was 0.743; in assay [3], 0.629; in assay [4], -0.0262; in [5], -0.664; in assay [6] it was -0.203; in [7], -0.0522. Further, the composite z-score in assay [8] is 0.0583; in assay [9] it was 0.62; in [10] it was 1.61; with Albumin (Bos taurus), 0.771; in assay [12] it was -0.0795; in [13], -0.207. The composite z-score in assay [14] is 0.546; in [15], 1.72; in assay [16] it was 0.637; in the assay on Sam68 (KHDRBS1), 0.658; in assay [17], 0.73; in assay [18], -0.328. The compound further gave a z-score in assay [2] of -3.63. For the same compound, in assay [11], the composite Z-score was 0.339 (inactive).

With `COCCOC(=O)N1C(=O)[C@@]2(c3ccccc31)[C@H](c1ccc(OCCO)cc1)N1[C@H](c3ccccc3)[C@H](c3ccccc3)OC(=O)[C@H]1[C@@H]2C(=O)N1CCN(c2ncccn2)CC1`, the composite z-score is 1.41 in assay [1]; 1.06 in assay [3]; 1.51 in assay [4]; 0.039 in [5]; -0.001 in assay [6]; -0.043 in [7]. The composite z-score turned out to be 0.998 in assay [8]; 1.5 in assay [9]; 1.26 in assay [10]; 0.0718 with Albumin (Bos taurus); 0.146 in assay [12]; 0.0248 in assay [13]. Moreover, the composite z-score was 0.351 in assay [14]; 1.78 in assay [15]; 0.282 in [16]; 1.3 in the assay on Sam68 (KHDRBS1); 0.756 in assay [17]; 1.1 in [18]. The z-score in assay [2] is -1.47. Also, the composite Z-score in assay [11] is -0.216 (inactive).

In the case of `CCOC(=O)C[C@H]1[C@H](OC(=O)Cc2ccc3c(c2)OCO3)[C@@H](NC(=O)c2ccccc2)c2cc(OCCCO)ccc2N1C(=O)Cc1ccc(OC)cc1`, the composite z-score in [1] is 0.334; in assay [3], -0.113; in assay [4], 1.04; in assay [5] it was 0.188; in assay [6] it was -0.0545; in assay [7], -0.0626. In addition, the composite z-score in assay [8] is -0.196; in assay [9], 0.435; in [10], 0.774; with Albumin (Bos taurus), 0.521; in [12], -0.116; in assay [13], -0.0974. The composite z-score in assay [14] is 0.544; in assay [15], 1.04; in assay [16], -0.0337; with Sam68 (KHDRBS1), 0.683; in assay [17], -0.302; in [18], 0.808. In addition, the z-score in assay [2] was -1.53. Moreover, the composite Z-score in assay [11] is -0.751 (inactive).

`CCCCC(=C=CC[C@H](O)c1ccc(OCCO)cc1)C[C@H](O)c1ccccn1`: the composite z-score in assay [1] is 1.31; in assay [3] it was 0.295; in assay [4], 0.587; in [5] it was -0.758; in assay [6], -0.0758; in assay [7] it was -0.0011. In addition, the composite z-score in assay [8] was 0.253; in assay [9], 0.875; in assay [10], 0.634; in the assay with Albumin (Bos taurus), -0.273; in assay [12], 0.102; in [13], -0.0614. The composite z-score worked out at 0.562 in assay [14]; 1.04 in assay [15]; 0.967 in assay [16]; 1.18 in the assay with Sam68 (KHDRBS1); 0.0162 in assay [17]; 0.544 in [18]. In addition, the z-score in assay [2] was -0.028. Also, the composite Z-score in assay [11] was 0.611 (inactive).
